What all share (test): PBM binding z-score (relative to random genomic background probes); higher = stronger binding; sequences stand for … in GC…GCGATTGACAGCGTAGAATGAAGG
The subject of assay [1] is FXR:RXRa (NR concentration 270 nM, RXRa partner concentration 90 nM). In a few lines: (§1)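 Binding z-scores were set against random background probes. The data came from custom Agilent 4×180K protein-binding microarrays carrying double-stranded probes with 34-nt variable regions, incubated 1 h with ligand-free nuclear receptor dimers. Partner-specific antibodies detected binding, and scanned fluorescence was regression-normalized.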

For assay [2], the system named is LXRa:RXRa (NR concentration 270 nM, RXRa partner concentration 90 nM). In outline: as §1
In assay [3] the test system is LXRa homodimer (NR concentration 270 nM). In a few lines:
as §1

Assay [4] concerns LXRb:RXRa (NR concentration 270 nM, RXRa partner concentration 90 nM). In outline: as §1
The subject of assay [5] is LXRb homodimer (NR concentration 270 nM). In outline: as §1
Assay [6] concerns PPARa:RXRa (NR concentration 270 nM, RXRa partner concentration 90 nM). In outline: as §1
For assay [7], the system named is PPARg:RXRa (NR concentration 180 nM, RXRa partner concentration 90 nM). In outline: as §1
Assay [8] has as its system PPARg:RXRa 270nM:90nM, anti-RXR (NR concentration 270 nM, RXRa partner concentration 90 nM). In outline: as §1
Assay [9] deals with PPARg:RXRa 30nM:10nM, anti-RXR (NR concentration 30 nM, RXRa partner concentration 10 nM). In outline:
as §1

The subject of assay [10] is PPARg:RXRa 90nM:30nM, anti-RXR (NR concentration 90 nM, RXRa partner concentration 30 nM). In outline:
as §1

For assay [11], the system named is PPARg:RXRa DBDmut IVT, anti-RXR (DBD mutation: RXRa K156A/R161A, NR concentration 270 nM, RXRa partner concentration 90 nM). In a few lines:
as §1

Assay [12] has as its system PPARg:RXRa IVT, anti-PPARg (NR concentration 270 nM, RXRa partner concentration 90 nM). In a few lines:
as §1

Assay [13] deals with PPARg DBDmut:RXRa IVT, anti-PPARg (DBD mutation: PPARg1 K132A/R137A, NR concentration 270 nM, RXRa partner concentration 90 nM). In a few lines:
as §1

For assay [14], the system named is PPARg DBDmut IVT, anti-PPARg (DBD mutation: PPARg1 K132A/R137A, NR concentration 270 nM). In outline:
as §1

Assay [15] relates to PPARg homodimer (NR concentration 180 nM). In outline: as §1
Assay [16] concerns PXR:RXRa (NR concentration 270 nM, RXRa partner concentration 90 nM). In outline:
as §1

Assay [17] deals with PXR homodimer (NR concentration 270 nM). In a few lines:
as §1

Assay [18] deals with RARa:RXR (NR concentration 270 nM, RXRa partner concentration 90 nM). In a few lines:
as §1

In assay [19] the test system is RARa homodimer (NR concentration 270 nM). In a few lines: as §1
In assay [20] the test system is RARb:RXRa (NR concentration 270 nM, RXRa partner concentration 90 nM). In a few lines: as §1

With CCTACTGGGCCAGTCAGAGGTCATTGATCATATG, the PBM binding z-score in assay [1] was 2.43; in assay [2], 3.71; in assay [3], 5.39; in assay [4] it was 3.58; in assay [5], -0.105; in [6], 3.66. The PBM binding z-score in [7] was 2.18; in assay [8] it was 3.32; in assay [9], 0.876; in assay [10], 2.2; in assay [11], 3.73; in assay [12], 3.52. In addition, the PBM binding z-score in assay [13] is -0.533; in assay [14], -0.399; in assay [15], 2.3; in assay [16], 4.85; in [17], 1.42; in [18], 4.37. Besides, the PBM binding z-score came out at 0.375 in [19] and 2.92 in assay [20].
Regarding TCTTGTAGATCAGCAGGCTAAGAAAGCTGGCCAA, the PBM binding z-score in [1] is -0.304; in [2], -0.495; in assay [3] it was -0.573; in assay [4], -0.216; in assay [5], -0.933; in assay [6] it was 0.0616. Moreover, the PBM binding z-score in [7] was -0.735; in [8], 0.857; in assay [9] it was 2.22; in [10], 1.47; in assay [11] it was 1.35; in [12] it was 0.0627. Moreover, the PBM binding z-score in assay [13] is -0.91; in assay [14] it was -0.15; in assay [15] it was -1.56; in [16], -0.333; in assay [17], -0.655; in assay [18] it was -0.459. The PBM binding z-score in [19] was -0.665; in assay [20] it was -0.469.
As for GCAGACAGCTGAAACGCAGGTAACTCAGGGTGGC, the PBM binding z-score in assay [1] is -0.689; in assay [2], -0.548; in [3] it was -0.369; in assay [4], -1.06; in assay [5], -1.49; in assay [6], -0.559. The PBM binding z-score in [7] was 0.436; in assay [8] it was -0.461; in assay [9], -0.695; in [10], -0.928; in assay [11], -0.593; in [12] it was -0.619. For the same sequence, the PBM binding z-score was -0.401 in [13]; -0.834 in [14]; -1.24 in assay [15]; -0.942 in assay [16]; -0.526 in assay [17]; -0.648 in [18]. For the same sequence, the results for the PBM binding z-score in assay [19] and in assay [20] were -0.637 and -0.402, respectively.
Consider TAGCCTAGGTGATGCGGGCCAGTATAGTGTCGGC, for which the PBM binding z-score in assay [1] is -0.724; in assay [2] it was -0.891; in [3], -0.841; in [4], -1.2; in assay [5] it was -1.39; in assay [6] it was -0.486. In addition, the PBM binding z-score in assay [7] was -0.087; in assay [8], -0.902; in [9] it was -1.01; in assay [10], -0.934; in [11], -0.174; in assay [12], 0.433. The PBM binding z-score in [13] was -0.831; in [14], -0.995; in [15], -1; in assay [16] it was -0.852; in assay [17], -0.76; in assay [18] it was -0.959. Also, the results for the PBM binding z-score in assay [19] and in assay [20] were -0.718 and -0.225, respectively.
On to TCTGCTAGGGCAACGATGGTCAGCTAATCTGCTA, for which the PBM binding z-score in assay [1] was -0.264; in assay [2], -0.36; in [3] it was -0.78; in [4], -0.55; in assay [5], -0.884; in [6] it was 0.0492. In addition, the PBM binding z-score in assay [7] stood at 0.028; in assay [8] it was 0.551; in assay [9], 1.02; in [10], 0.846; in assay [11], 2.18; in assay [12], 1.59. Also, the PBM binding z-score was -0.859 in assay [13]; -1.01 in [14]; -1.1 in assay [15]; -0.375 in assay [16]; -0.975 in [17]; -0.218 in assay [18]. The PBM binding z-score in [19] was -0.818; in [20], 1.58.
For CTTTACGGGTCACTCCAGGTTATAGCATCGGAGT, the PBM binding z-score in assay [1] worked out at 5.38; in assay [2], 7.71; in [3] it was 3.92; in assay [4], 5.61; in assay [5], 1.09; in assay [6] it was 4.97. In addition, the PBM binding z-score turned out to be 4.47 in assay [7]; 4.7 in assay [8]; 1.86 in [9]; 3.42 in assay [10]; 4.09 in assay [11]; 4.57 in assay [12]. The PBM binding z-score in assay [13] was found to be 1.34; in [14] it was 1.05; in assay [15], 2.31; in assay [16], 5.1; in assay [17], 0.416; in [18], 3.97. Moreover, the values for the PBM binding z-score in assay [19] and in assay [20] were 0.111 and 3.96, respectively.

Values taken from the supplement of paper PMC6555819.
